Screens: PubChem, National Center for Advancing Translational Sciences (NCATS)
Shown are actives, neighbours in structure and some others; about 2.9% of the full set was active somewhere.
EPAC1 ag val: human EPAC1 agonism, validation. O95398. EPAC1 Rap1b BODIPY-GDP exchange, fluorescence. Potency, µM, most hits filed as activators. actives 1% (n = 16,000); also: nearly all actives have a fitted effect of over 70% in size
Target sequence (O95398 whole entry, looked up): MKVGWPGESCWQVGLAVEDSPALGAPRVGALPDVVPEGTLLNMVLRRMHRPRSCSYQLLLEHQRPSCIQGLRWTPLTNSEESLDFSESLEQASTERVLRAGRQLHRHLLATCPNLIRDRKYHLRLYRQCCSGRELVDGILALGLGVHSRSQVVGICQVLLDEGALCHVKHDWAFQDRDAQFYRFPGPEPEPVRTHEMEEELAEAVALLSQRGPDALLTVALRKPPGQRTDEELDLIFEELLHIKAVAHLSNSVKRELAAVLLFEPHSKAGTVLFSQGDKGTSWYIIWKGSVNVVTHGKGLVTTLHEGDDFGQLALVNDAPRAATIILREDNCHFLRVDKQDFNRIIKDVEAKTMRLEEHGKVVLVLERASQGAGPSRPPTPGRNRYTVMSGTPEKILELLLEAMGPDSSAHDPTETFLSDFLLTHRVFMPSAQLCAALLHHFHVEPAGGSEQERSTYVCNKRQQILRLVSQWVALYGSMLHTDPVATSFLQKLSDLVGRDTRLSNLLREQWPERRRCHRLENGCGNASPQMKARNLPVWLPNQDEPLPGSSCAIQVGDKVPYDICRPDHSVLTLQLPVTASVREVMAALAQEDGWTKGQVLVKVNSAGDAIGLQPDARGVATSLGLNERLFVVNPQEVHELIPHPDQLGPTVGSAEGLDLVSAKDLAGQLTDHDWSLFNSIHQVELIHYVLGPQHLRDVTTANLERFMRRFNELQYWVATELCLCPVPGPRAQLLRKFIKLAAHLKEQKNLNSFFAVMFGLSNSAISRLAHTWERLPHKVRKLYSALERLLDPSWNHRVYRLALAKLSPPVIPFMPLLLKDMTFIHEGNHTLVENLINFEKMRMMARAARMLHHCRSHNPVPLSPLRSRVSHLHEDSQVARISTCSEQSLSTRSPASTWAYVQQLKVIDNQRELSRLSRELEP
EPAC2 ant val: validation of human EPAC2 antagonists | Q8WZA2 | EPAC2 Rap1B BODIPY-GDP exchange, fluorescence | Potency, µM (series often up to 112 µM), usual class: inhibitors | actives 1.7% (n = 16,000); also: nearly all actives have a fitted effect of over 40% in size
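Fluorescent exchange read-out: 100 nM EPAC2 with 250 nM RAP1B–BODIPY-GDP and 50 uM GDP; BODIPY-GDP release lowers fluorescence. Read at 480/540 nm every 5 min for 30 min at room temperature; normalized to 6.5 mM cAMP.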
Numbers stand for hits; – = inactive; ? = inconclusive; ! = a repeat was not active. Calls follow the shape of the dose curve; as a rule, active = well fitted curve in the direction sought with a large enough effect; inconclusive = small, poorly fitted or top-dose-only effect, or another doubt; inactive = no such curve, though single readings can be large; an effect the other way counts as inactive or inconclusive.

SMILES | EPAC1 ag val | EPAC2 ant val
CC1(C)CC[C@]2(C(=O)O)CC[C@@]3(C)C(=CCC4[C@@]5(C)CCC(O)C(C)(C)C5CC[C@@]43C)C2C1 (some centres not stated) | – | –
CN(C)c1ccc(/C=C/c2c(Cl)cnc3ccccc23)cc1 | 100µM | –
Fc1ccc(N2CCN(Cc3ccc4c(c3)CN(Cc3cccn3-c3cccnc3)CCO4)CC2)cc1 | – | –
O=C(c1cnn(-c2nccc(-c3ccccc3F)n2)c1C1CC1)N1CCCCC1c1cccnc1 (configuration not stated) | – | –
CC(/C=C/c1cccc(Oc2ccc(F)cc2)c1)N(O)C(N)=O (configuration not stated) | – | 79µM
CN(C)C(=O)c1ccc(/C=C/c2ccnc3ccccc23)cc1 | ? | –
CC(=O)N1CCN(c2ccc(OCC3CO[C@@](Cn4ccnc4)(c4ccc(Cl)cc4Cl)O3)cc2)CC1 (some centres not stated) | ? | 35µM
CCOC(=O)N1CCC(=C2c3ccc(Cl)cc3CCc3cccnc32)CC1 | – | 35µM!
CC(C)[C@@H](C)/C=C/[C@@H](C)[C@H]1CC[C@H]2/C(=C/C=C3\C[C@@H](O)CC[C@@H]3C)CCC[C@]12C | – | –
COc1cc(-c2c(-c3ccc4c(c3)OCO4)noc2-c2ccsc2)ccc1F | – | ?
C[C@]12CC[C@@H]3c4ccc(O)cc4CC[C@H]3[C@@H]1CC[C@@H]2OP(=O)(O)O | – | –
CC(=O)C[C@H]1c2cc(C(F)(F)F)ccc2S(=O)(=O)N1Cc1ccccc1 | – | ?
Nc1ccc2cc3ccc(N)cc3nc2c1 | 100µM | –
CC[C@]1(c2ncc[nH]2)Cc2ccccc2O1 | – | 16µM
C[C@@H](/C=C\c1cccc(Oc2ccc(F)cc2)c1)N(O)C(N)=O | – | 25µM
O=C(CN1CCN(Cc2ccc3c(c2)OCO3)CC1)N1c2ccccc2Sc2ccccc21 | – | –
CN1CCC(CN2c3ccccc3Sc3ccccc32)C1 (configuration not stated) | – | –
Cc1cccc(C(=O)NCc2nc(-c3cccc(NC(=O)c4ccoc4C)c3)oc2C)n1 | – | –
COc1ccc2c(=O)c(OC)c(-c3ccccc3)oc2c1 | – | 11µM
CCn1nc(C)cc1C(=O)NCCN1Cc2ccccc2OC(c2ccccc2F)C1 (configuration not stated) | – | –
Cc1occc1C(=O)Nc1cccc(-c2nc(CNC(=O)c3ccc4ccccc4n3)c(C)o2)c1 | – | ?
NC(Cc1c[nH]c2ccccc12)C(=O)O (configuration not stated) | – | –
CN(C)c1ccc(/C=C/c2ccnc3c(Cl)cccc23)cc1 | 112µM | –
COc1ccc2[nH]cc(CCNc3nc(-c4ccccc4OC)nc4ccccc34)c2c1 | ? | –
Nc1ncnc2c1nc(Br)n2C1CC(O)C(CO)O1 (configuration not stated) | – | –
SMILES | EPAC1 ag val | EPAC2 ant val
COc1cc2cc3c4c(cc(OC)c(OC)c4c2cc1OC)CCN3C | ? | 50µM
CC(C)=CCC/C(C)=C/CC/C(C)=C/CO | – | 45µM!
CCC(C)[C@H]1O[C@]2(C=C[C@@H]1C)C[C@@H]1C[C@@H](C/C=C(\C)[C@@H](O[C@H]3C[C@H](OC)[C@@H](O[C@H]4C[C@H](OC)[C@H](NC(C)=O)[C@H](C)O4)[C@H](C)O3)[C@@H](C)/C=C/C=C3\CO[C@@H]4[C@H](O)C(C)=C[C@@H](C(=O)O1)[C@]34O)O2 (some centres not stated) | – | –
COc1ccc(OC)c(/C=C/c2nc3ccccc3nc2C)c1 | 100µM | ?
CCC1(C2CCN(Cc3ccc(C)s3)CC2)NC(=O)N(CC2COc3ccccc3O2)C1=O (configuration not stated) | – | ?
O=S(=O)(O)c1cc(I)c(O)c2ncccc12 | – | –
CO[C@H]1C=CO[C@@]2(C)Oc3c(C)c(O)c4c(O)c(cc(O)c4c3C2=O)NC(=O)/C(C)=C\C=C/[C@H](C)[C@H](O)[C@@H](C)[C@@H](O)[C@@H](C)[C@H](OC(C)=O)[C@@H]1C | – | –
O=C1C[C@H]2C=CCc3cccc(c32)CN1Cc1ccc(F)cc1 | – | ?
Cc1cc(NC(=O)Nc2ccc3c(ccn3C)c2)sn1 | – | ?
Cc1ccc(SC[C@H](Cc2ccccc2)N2CC[C@@H](C)CCC2=O)cc1 | – | ?
CCC(=O)O[C@@H]1CC(=O)O[C@H](C)C/C=C/C=C/[C@@H](O)[C@H](C)C[C@H](CC=O)[C@H](OC2O[C@H](C)[C@@H](O[C@H]3C[C@@](C)(O)[C@@H](OC(=O)CC)[C@H](C)O3)[C@H](N(C)C)[C@H]2O)[C@H]1OC (some centres not stated) | – | –
Cc1ccc2ncc(C)c(/C=C/c3ccc(N(C)C)cc3)c2c1 | – | –
Cc1nc(CC(=O)NCC2Cc3cc(F)cc(-c4ccc(F)c(C)c4)c3O2)cs1 (configuration not stated) | – | –
CN(C)Cc1ccccc1-c1ccc2ncnc(N(C)Cc3ccco3)c2c1 | – | –
O=c1c(O)c(-c2cc(O)c(O)c(O)c2)oc2cc(O)cc(O)c12 | – | 35µM!
CCOc1ccccc1CN1CCCC(c2nc(C)ncc2-c2ccc(F)cc2)C1 (configuration not stated) | – | –
COCCC(=O)NCC1Cc2cc(Cl)cc(-c3ccc4[nH]ccc4c3)c2O1 (configuration not stated) | – | –
CO[C@H]1[C@H](NC(=O)c2cccs2)c2ccccc2C12CCN(Cc1cccn1-c1ccccn1)CC2 | – | –
NC[C@@H]1O[C@H](O[C@H]2[C@H](O)[C@H](O[C@H]3[C@@H](O)[C@H](N)C[C@H](N)[C@H]3O[C@H]3O[C@H](CN)[C@H](O)[C@H](O)[C@H]3N)O[C@@H]2CO)[C@@H](N)[C@@H](O)[C@@H]1O | – | –
COc1ccc(SC[C@H](C)CN2CC[C@H](C)CCC2=O)cc1 | – | 50µM
c1ccc2c(N3CCCCCC3)nc(CN3CCCCC3c3nccs3)nc2c1 (configuration not stated) | – | 20µM
CCC(=O)O[C@H]1CC[C@H]2[C@@H]3CCc4cc(O)ccc4[C@H]3CC[C@]12C | – | 50µM
Cc1cc(N)c2cc(NC(=O)Nc3ccc4nc(C)cc(N)c4c3)ccc2n1 | 56µM | 40µM
COc1cc(OC)c(/C=C/c2ccc3ccccc3n2)c(OC)c1 | ? | –
O=c1c(-c2ccccc2)nc2cnc(N3CCNCC3)nc2n1Cc1ccc(F)cc1 | – | –
SMILES | EPAC1 ag val | EPAC2 ant val
c1ccc(-c2ccc(C(c3ccccc3)n3ccnc3)cc2)cc1 (configuration not stated) | ? | 50µM
NC1=NC2C(N=C(Br)N2[C@@H]2O[C@H]3COP(=O)(O)O[C@@H]3[C@@H]2O)C(=O)N1 (some centres not stated) | – | ?
Cc1ccc(C(=O)Nc2ccc(S(=O)(=O)O)c3cc(S(=O)(=O)O)cc(S(=O)(=O)O)c23)cc1NC(=O)c1cccc(NC(=O)Nc2cccc(C(=O)Nc3cc(C(=O)Nc4ccc(S(=O)(=O)O)c5cc(S(=O)(=O)O)cc(S(=O)(=O)O)c45)ccc3C)c2)c1 | 89µM! | –
O=C(O)[C@@H](O)[C@H](O)[C@H](O)[C@@H](O)C(=O)O (tested in a mixture with another compound) | – | –
Cc1cc(N(C)C)cc(C)c1/C=C/c1ccnc2ccccc12 | 100µM | –
COc1cccc(C(=O)NCc2nc(-c3cccc(NC(=O)c4ccoc4C)c3)oc2C)c1OC | – | –
NC[C@@H]1CC[C@@H](N)[C@@H](O[C@H]2[C@H](O)[C@@H](O[C@H]3O[C@H](CO)[C@@H](O)[C@H](N)[C@H]3O)[C@H](N)C[C@@H]2N)O1 | ? | –
CC(=O)Nc1ccc(SC[C@H](C)CN2CC[C@H](C(C)(C)C)CCC2=O)cc1 | – | 56µM
CC1(C)[C@@H](O)CC[C@]2(C)[C@H]3C(=O)C=C4[C@@H]5C[C@@](C)(C(=O)O)CC[C@]5(C)CC[C@@]4(C)[C@]3(C)CC[C@@H]12 | – | 1.6µM
CN1CCC(=C2c3ccccc3CCc3cccnc32)CC1 | – | –
